# Source: PubChem
# In the library only some 19% were active in any assay of this set; here they are far more common.
# TDP1 cell noCPT – qHTS for Inhibitors of human tyrosyl-DNA phosphodiesterase 1 (TDP1): qHTS in cells in absence of CPT; Potency, µM (top dose mostly 46.2 µM), for the others: top-dose activity change, negative = growth inhibition, actives largely listed as inhibitors; hit rate 15% among 420,000; DT40 Tdp1-/- hTDP1 cells, no CPT, ATP luminescence, 48 h; note: potency is the fitted concentration of half-maximal effect; nearly all actives have a fitted effect of over 55% in size
#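 Camptothecin absent (DMSO only). Human TDP1-complemented DT40 knockout cells, 400 cells/well, 37 °C for minimum 48 hr; ATP measured via CellTiter-Glo, 30 min dark incubation, luminescence.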
# HT1080-NT tox – qHTS for induction of synthetic lethality in tumor cells producing 2HG: qHTS for the HT-1080-NT fibrosarcoma cell line. hit rate 1.6% among 360,000. HT-1080-NT fibrosarcoma viability, CellTiter-Glo ATP luminescence, 48 h. Potency, µM (titrated, usually from 46.1 µM), for inactives: at the highest dose activity, negative = less viability, hits mostly cytotoxic;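 note: NT is the 2HG producing partner of a matched IDH1 knockdown line; potency is the fitted concentration of half-maximal effect; 0% = DMSO-treated cells and -100% = media-only wells without cells; nearly all actives have a fitted effect of over 55% in size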
#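 HT-1080-NT; 750 cells/well; 5% FBS RPMI; 48 h compound, 37 degrees C; CellTiter-Glo luminescence; curve fitting and curve-class assignment.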
# IL-1B inflam inh – qHTS for Inhibitors of Inflammasome Signaling: IL-1-beta AlphaLISA Primary Screen; activity change, % at 57.5 µM; hit rate 4.7% among 360,000; THP-1 LPS/ATP IL-1B secretion, AlphaLISA, 16 h; stronger effect = lower value; in the data active = activity change below about -50%; inconclusive = mostly about -30% to -49%
#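 THP-1 cells pretreated 1 hr with compounds (up to 57.5 uM final), then stimulated with LPS (250 ng/mL final) plus ATP (1.25 mM final); secreted IL-1B measured by AlphaLISA after 16 hr, decreased signal indicating inhibition.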
# DT40 TDP1 CPT – qHTS for Inhibitors of human tyrosyl-DNA phosphodiesterase 1 (TDP1): qHTS in cells in presence of CPT. chicken DT40 Tdp1-/-;hTDP1 cells + 20 nM CPT, ATP luminescence, 48 h. Potency, µM (titrated, usually from 46.2 µM), without a hit: at the top dose activity change, negative = growth inhibition, actives largely listed as inhibitors. hit rate 12% among 420,000; note: potency is the fitted concentration of half-maximal effect; nearly all actives have a fitted effect of over 55% in size
#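 Chicken DT40 Tdp1-/- cells stably complemented with human TDP1 were seeded at 400 cells/well in medium containing 20 nM camptothecin, exposed to pin-transferred compounds, and grown at 37 °C for at least 48 hr. Viability was read as ATP luminescence.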
# HT1080 IDH1KD tx – qHTS for induction of synthetic lethality in tumor cells producing 2HG: qHTS for the HT-1080-IDH1KD cell line; HT-1080 IDH1 knockdown viability, ATP luminescence, 48 h; Potency, µM (highest dose often 46.1 µM), for the others: top-dose activity, negative = toxicity, hits mostly cytotoxic; hit rate 2% among 360,000; AID 686971, 2013;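 note: potency is the fitted concentration of half-maximal effect; 0% = DMSO wells and -100% = cell-free medium wells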
#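 Viability of IDH1-knockdown HT-1080 fibrosarcoma cells was assessed by CellTiter-Glo after 48 h at 37 °C with titrated compound; concentration-effect curves were classified by fit quality and response size.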
# The depositor's hits bear a star; ? = inconclusive; . = not tested or not shown; [ ] = dose if it differs, or a comment. Unless noted, calls come from the whole dose curve; as a rule, active = well fitted curve in the direction sought with a large enough effect; inconclusive = small, poorly fitted or top-dose-only effect, or another doubt; inactive = no such curve, though single readings can be large; an effect the other way counts as inactive or inconclusive. Unless noted, % is set by controls: 0 for no effect and ±100 for the full control effect.
SMILES,TDP1 cell noCPT,HT1080-NT tox,IL-1B inflam inh,DT40 TDP1 CPT,HT1080 IDH1KD tx
COc1ccccc1N1CCN(S(=O)(=O)c2c(C)nc3sc(C)c(C)n3c2=O)CC1,21µM*,.,.,21µM*,.
CCN(CC)CCN=c1c(C)nc(C#N)c(N)n1O,1%,1%,-9,-5%,11%
O=C(CCl)NCCCCCCCCCNC(=O)CCl,6.5µM*,16µM*,-90*,4.6µM*,15µM*
CC(C)(C)[C@@H]1COC(=O)[C@H](Cc2ccc(F)cc2)C/C=C\C[C@@H](CC(=O)N(CCO)Cc2ccccc2)C(=O)N1,21µM*,-1%,-3,16µM*,2%
CCN1C/C(=C/c2ccc(N3CCOCC3)cc2)C(=O)/C(=C/c2ccc(N3CCOCC3)cc2)C1,?,?,-103*,?,21µM*
Cc1ccc(C(=O)OCc2nnc(-c3ccccc3)o2)cc1S(=O)(=O)N1CCOCC1,-11%,10%,-9,-3%,13%
O=C(/C=C/c1ccccc1Cl)c1ccc(O)cc1,15µM*,-2%,-95*,16µM*,?
Cc1csc2nc(CNS(=O)(=O)c3ccc4c(c3)CCCC4)cn12,9.2µM*,8%,19,?,7%
Cc1ccc(C(=O)Nc2cccc(C(F)(F)F)c2)cc1NC(=O)c1c[nH]c2cc(C(F)(F)F)ccc2c1=O,?,7%,38,5.2µM*,12%
CCN(CC)C(=O)COc1ccc(-c2nnc(Nc3ccc(OC)c(C(=O)NC)c3)c3ccccc23)cc1,21µM*,-4%,-79*,?,-7%
COc1ccc(CNC(=O)CNC(c2ccccc2)c2ccccc2)cc1OC,7.3µM*,-6%,-12,-5%,-2%
Cc1ccc(NC(=O)CN(C)C(=O)Cc2c(Cl)cccc2Cl)cc1,16µM*,-14%,1,?,1%
COc1cc(Cn2c(-c3nonc3N)nc3ccccc32)ccc1C,4.1µM*,3.7µM*,7,2.9µM*,1.8µM*
CN(C(=O)CSc1nnc(C2CC2)n1C1CC1)C1(C#N)CCCCC1,-25%,-1%,0,-2%,0%
Clc1ccc2nc(CN3CCCCC3)cn2c1,-2%,8%,6,?,4%
Cc1ccc(S(=O)(=O)N2[C@@H](c3ccc(C(C)(C)C)cc3)C(C(=O)O)=CC[C@H]2c2ccc(Cl)cc2)cc1,?,?,-11,23µM*,?
CC(=O)NC12CC3CC(C1)CC(C(=O)Nc1nc4ccc(F)cc4s1)(C3)C2,26µM*,-18%,?,?,?
CCCn1cnc2cc(NCc3ccc(OC)cc3OC)ccc21,23µM*,.,.,16µM*,.
O=C(COC(=O)c1ccccn1)NCc1cccs1,-10%,17%,23,-10%,16%
CN(C)c1ccc(C=Nc2cncc3ccccc23)cc1,-25%,.,.,13%,.
CCCCn1c(N)c(N(CC)C(=O)c2ccc([N+](=O)[O-])c(C)c2)c(=O)[nH]c1=O,-7%,11%,-2,-1%,12%
CN1CCN(NC(=O)c2cc([N+](=O)[O-])cc([N+](=O)[O-])c2)CC1,-15%,5%,23,-24%,11%
O=C(C[C@H]1C/C=C\CC[C@@H](Cc2ccc(F)cc2)C(=O)OC[C@H]2CCCN2C1=O)N[C@@H](CO)Cc1ccccc1,15µM*,-28%,-20,?,-1%
CNC[C@@H](CC1CCCCC1)NC[C@H](CC(C)C)NCCc1cccc(C(F)(F)F)c1,5.2µM*,23µM*,-111*,5.2µM*,?
NC(=O)CC[C@H](NC(=O)c1ccc(Cl)cc1)C(=O)NNC(=O)COc1cccc(Br)c1,-18%,6%,-8,4%,5%
SMILES,TDP1 cell noCPT,HT1080-NT tox,IL-1B inflam inh,DT40 TDP1 CPT,HT1080 IDH1KD tx
Nc1cc(-c2ccc(Br)cc2)nn1S(=O)(=O)c1ccccc1,-7%,-14%,10,-6%,-4%
CC1=C(C(=O)Nc2cc(C(=O)N3CCN(c4ccc(Cl)cc4)CC3)ccc2C)SCCO1,15µM*,-7%,-29,18µM*,-17%
Cc1ccc(Cl)cc1N1CCN(C(=O)CCC(=O)O)CC1,-18%,-3%,-9,-8%,-2%
COc1ccccc1CNc1cc(-c2ccccc2)ccc1OC,-28%,11%,-3,-2%,1%
NC(=O)c1c(NC(=O)c2ccc(N3C(=O)CCC3=O)cc2)sc2c1CCCC2,-17%,1%,?,7%,0%
CCOC(=O)N1CCN(Cc2nc3c(c(=O)n(C)c(=O)n3C)n2Cc2cccc(C)c2)CC1,?,2%,29,-35%,-1%
OCC1OC(n2cnc3c(SCc4ccccc4)ncnc32)C(O)C1O (stereo not drawn),?,7.3µM*,17,?,23µM*
CN(C)c1ccc(C(=O)NCCCSc2ccccc2)cc1,9%,2%,-18,-22%,6%
O=C(O)c1sccc1S(=O)(=O)N1CCOCC1,2%,13%,20,5%,0%
O=C(Nc1ccc(Br)cc1)c1cccc(N2C(=O)C3C4CCC(C4)C3C2=O)c1 (stereo not drawn),29µM*,-12%,?,?,-14%
N#CCCN(C(=O)CSc1ncccn1)c1ccc2c(c1)OCCO2,5%,18%,-15,-15%,2%
C=CCN(c1ccccc1)S(=O)(=O)c1cccc(C(=O)NCC(c2ccc(F)cc2)N2CCOCC2)c1 (stereo not drawn),16µM*,1%,4,13µM*,-7%
Cc1cc(C)c(C#N)c(SCC(=O)Nc2ccccc2C(N)=O)n1,10µM*,1%,-15,?,-8%
O=C(Nc1ccccc1)c1ccccc1CCc1ccccc1,-27%,7%,-1,?,-2%
COc1cc(/C=N/NC(=O)c2c(C)nc3ccc(Cl)cn23)cc(OC)c1OC,?,-7%,190,?,?
Cc1nn(Cc2ccc(Cl)cc2)c(C)c1NC(=O)c1cc(-c2ccc3c(c2)OCO3)on1,15µM*,.,-24,23µM*,.
O=C(NNC(=O)c1ccccc1F)c1cccs1,-13%,0%,-4,3%,0%
CC(C)=CCc1cc([C@@H]2CC(=O)c3ccc(O)c(CC=C(C)C)c3O2)ccc1O,?,-1%,-22,?,?
CCc1ccccc1OCC(=O)Nc1cccc(S(=O)(=O)NCc2ccco2)c1,?,-17%,?,18µM*,-18%
